Bioassay records: PubChem BioAssay, National Center for Advancing Translational Sciences (NCATS)
HP1b chromo inh – HP1-beta chromodomain-methylated histone interaction inhibition | 390,000 compounds, 0.56% hits | Potency, µM (highest dose often 114 µM), usual class: inhibitors | P83916 | AlphaScreen HP1-beta / biotin-H3K9me3 peptide binding; also: nearly all actives have a fitted effect of over 70% in size
Target sequence (P83916 whole entry, looked up): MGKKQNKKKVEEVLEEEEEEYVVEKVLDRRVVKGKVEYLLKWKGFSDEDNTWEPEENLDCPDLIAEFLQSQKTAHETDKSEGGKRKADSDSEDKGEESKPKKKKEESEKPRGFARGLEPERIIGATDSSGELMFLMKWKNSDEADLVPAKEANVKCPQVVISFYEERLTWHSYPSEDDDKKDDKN
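AlphaScreen: HP1-beta (50 nM) preformed 30 min with biotin-H3(1-18)K9me3 peptide (50 nM) in PBS pH 7.4, 0.01% Tween-20. Compound added for 30 min at RT, then streptavidin donor/nickel chelate acceptor beads (10 ug/mL) for 30 min.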
JMJD2A Tudor inh – blocks the human JMJD2A Tudor domain | O75164 | AlphaScreen JMJD2A-Tudor / H3K4me3 peptide binding | Potency, µM (top dose mostly 114 µM), usual class: inhibitors | 390,000 compounds, 4.4% hits; also: nearly all actives have a fitted effect of over 50% in size
BAZ2B inh – blocks human BAZ2B. Q9UIF8. AlphaScreen BAZ2B-H3K14Ac peptide displacement. Potency, µM (titrated, usually from 114 µM), hits mostly inhibitors. 360,000 compounds, 4.4% hits; also: nearly all actives have a fitted effect of over 60% in size
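BAZ2B (50 nM) with biotin-H3(5-23)K14Ac peptide (50 nM) in PBS pH 7.4, 0.01% Tween-20, preformed 30 min, then compound 30 min at room temperature; top concentration 110uM. AlphaScreen streptavidin donor/nickel chelate acceptor beads (10 ug/mL final), 20 min dark, signal read.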
G9a inh – inhibitors of human histone lysine methyltransferase G9a | Q96KQ7 | G9a H3K9 monomethylation, AlphaScreen, 2 h | Potency, µM (highest dose often 102 µM), most hits filed as inhibitors | 350,000 compounds, 8.8% hits; also: nearly all actives have a fitted effect of over 75% in size
Target sequence (Q96KQ7 913-1193 limits assumed): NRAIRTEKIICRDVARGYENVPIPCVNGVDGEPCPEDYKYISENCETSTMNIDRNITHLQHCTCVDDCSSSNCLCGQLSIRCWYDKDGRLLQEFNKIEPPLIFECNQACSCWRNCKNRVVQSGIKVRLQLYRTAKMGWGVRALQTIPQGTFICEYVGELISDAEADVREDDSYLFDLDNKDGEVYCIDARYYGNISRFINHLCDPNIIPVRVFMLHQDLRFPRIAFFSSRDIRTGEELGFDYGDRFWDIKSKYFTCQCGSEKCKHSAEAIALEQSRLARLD
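AlphaScreen detection with an anti-monomethyl H3K9 antibody quantified product after a 2 h room-temperature reaction containing 500 nM biotinylated H3K9 peptide, 20 µM SAM and 20 nM enzyme, which had been preincubated 15 min with compound.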
GLS inhibitor – glutaminase GLS (human) inhibition | O94925 | AID 624170 | GLS enzymatic activity, qHTS titration | 410,000 compounds, 0.21% hits | Potency, µM (series often up to 45.5 µM), most hits filed as inhibitors
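hKGA in 45 mM KH2PO4 pH 8.2, 0.02% Tween-20 with pin-transferred compounds; 1 mM L-glutamine (stock) plus glutamate oxidase/HRP/Amplex Red coupling added. Fluorescence read initially and after 30 min at RT.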
A number is an active result; . = inactive; ? = inconclusive; / = not tested or not shown; [ ] = remark or other dose. Shown are actives, neighbours in structure and some others; about 10% of the full set was active somewhere. Calls follow the shape of the dose curve; as a rule, active = well fitted curve in the direction sought with a large enough effect; inconclusive = small, poorly fitted or top-dose-only effect, or another doubt; inactive = no such curve, though single readings can be large; an effect the other way counts as inactive or inconclusive.

SMILES | HP1b chromo inh | JMJD2A Tudor inh | BAZ2B inh | G9a inh | GLS inhibitor
COc1cc(/C=N/S(=O)(=O)CCc2ccccc2)ccc1O | . | . | . | . | .
COc1ccc(/C=N/NC(=O)CCc2n[nH]c(=O)[nH]c2=O)cc1OC | ? | . | . | . | .
Cc1ccc2sc(N(CCCN(C)C)C(=O)c3ccc(S(=O)(=O)N4CCOCC4)cc3)nc2c1C | . | . | . | 50µM | .
CN1CCc2c(sc(NC(=O)c3ccc(S(=O)(=O)N4CCOCC4)cc3)c2C(N)=O)C1 | . | . | . | 40µM | .
COc1ccc(-c2nnc(SC(C(=O)c3c[nH]c4ccccc34)c3ccccc3)n2N)cc1OC (stereo not given) | . | ? | . | 8.91µM | .
COc1cccc(C2=NS(=O)(=O)N(C)C(C(=O)Nc3cccc(O)c3)=C2)c1 | . | . | . | 14µM | .
CCOC(=O)CSc1nnc(-c2ccccc2)c(-c2ccccc2)n1 | . | . | . | . | .
CN(C)CCN(Cc1ccco1)C(=O)c1oc2ccccc2c1NC(=O)c1ccccc1 | . | ? | . | ? | .
N#Cc1nc(-c2ccccc2F)oc1N1CCCC1 | ? | . | . | ? | .
O=C(NCCN1C(=O)S/C(=C\c2cccnc2)C1=O)c1ccc([N+](=O)[O-])s1 | . | . | . | 14µM | .
COc1ccc(C(CNC(=O)c2ccccc2SC)N(C)C)cc1 (stereo not given) | . | . | . | 7.9µM | .
COc1cc2c(cc1OC)/C(=C/C(=O)c1ccc(F)cc1)NCC2 | . | ? | 50µM | 79µM | .
CCN(CC)S(=O)(=O)c1cc(NC(=O)COC(=O)Cn2cnc3ccccc32)ccc1C | . | . | . | ? | .
CCS(=O)(=O)NCC(c1ccco1)N1CCN(c2ccc(OC)cc2)CC1 (stereo not given) | . | . | . | . | .
O=C(c1ccc(Cl)c(S(=O)(=O)N2CCCCC2)c1)N1CCN(c2ccccc2)CC1 | . | . | . | . | .
COc1ccc(C(=O)C2CCN(CC(=O)Nc3ccc(C)cc3)CC2)cc1 | . | . | . | . | .
CCc1ccc(-c2nc(CN3CCCC(C(=O)N4CCN(c5cc(Cl)ccc5C)CC4)C3)c(C)o2)cc1 (stereo not given) | . | ? | 10µM | 8.9µM | .
CC(C)CN1C(=O)C(=O)N(CC(=O)Nc2cc(Cl)ccc2Oc2ccccc2)C1=O | . | . | . | ? | .
CN1CCc2cc3c(c4c2[C@H]1[C@H](O)c1ccccc1-4)OCO3 | . | . | . | 50µM | .
Nc1nc(-c2ccccn2)nc(N)c1Cc1c(F)cccc1Cl | . | 79µM | 8.9µM | . | .
Cc1nc(Nc2nc3ccccc3o2)nc2c1CCC2 | . | 10µM | / | ? | .
Cc1cccc(NC(=O)CSc2nc3ccccc3c3nc(CCc4c(C)n[nH]c4C)nn23)c1 | . | ? | . | . | .
CCCOc1ccc(N2C(=O)CC(SCC(N)C(=O)OCC)C2=O)cc1 (stereo not given) | . | . | . | 70.8µM | .
CCOC(=O)c1c(-c2ccc(F)cc2)csc1NC(=O)CCN1CCOCC1 | ? | 1.8µM | 40µM | 8.9µM | .
COc1ccc(C2Nc3ccccc3C(=O)N2Cc2ccco2)cc1COc1ccc(N)cc1 (stereo not given) | / | 22µM | / | / | /
SMILES | HP1b chromo inh | JMJD2A Tudor inh | BAZ2B inh | G9a inh | GLS inhibitor
Nc1nc(CN2CCN(Cc3ccccc3)CC2)nc(Nc2ccc3c(c2)OCCO3)n1 | . | ? | 20µM | .[12.7 µM] | .
Cc1nc2ccccc2n1/N=C/c1cccnc1 | . | . | . | . | .
CC1CCN(CCCCOc2ccc(C(C)(C)C)cc2)CC1 | ? | 20µM | ? | 40µM | .
Cc1cccc(N2CCN(C3(c4ccccc4)C(=O)c4ccccc4C3=O)CC2C)c1 (stereo not given) | ? | ? | 8.9µM | 8.9µM | .
CS(=O)(=O)N1N=C(c2ccco2)CC1c1ccc(Br)cc1 (stereo not given) | . | . | . | 35µM | .
CC1Cc2ccccc2N1C(=S)Nc1cccc(S(=O)(=O)N(C)C)c1 (stereo not given) | . | . | . | 40µM | .
COc1ccc(C2=NN(C(=O)c3ccco3)C(c3ccco3)C2)cc1OC (stereo not given) | . | . | . | ? | .
c1ccc(-c2cnc(SCCN3CCOCC3)n2CC2CCCO2)cc1 (stereo not given) | ? | 3.5µM | 20µM | 2.5µM | .
COc1cc(/C=C2/CC/C(=C/c3ccc(O)c(OC)c3)C2=O)ccc1O | . | .[11.4 µM] | ? | ? | .
COc1ccc(OCC(=O)Nc2c(C(=O)N(CCN(C)C)Cc3ccco3)oc3ccccc23)cc1 | ? | ? | 71µM | . | .
COc1ccccc1CC(=O)Nc1cc(S(=O)(=O)N2CCOCC2)ccc1N1CCOCC1 | . | . | . | ? | .
O=C(CN1CCCCC1)Nc1ccc(F)c(Cl)c1 | . | . | . | . | .
CCOC(=O)CC1C(=O)NCCN1C(=S)NC(=O)c1ccccc1OC (stereo not given) | . | 28.2µM | . | / | .
COc1ccc(N2C(=O)CC(N3CCC(O)(c4cccc(C(F)(F)F)c4)CC3)C2=O)cc1 (stereo not given) | . | . | . | 40µM | .
c1ccc(-c2nc3nonc3nc2-c2ccccc2)cc1 | ? | 39.8µM | 28.2µM | 14.1µM | .
CCOc1ccccc1NC(=O)C1CCN(S(=O)(=O)c2c(C)noc2C)CC1 | . | . | . | . | .
O=C(Nn1cc(C(=O)Nc2ccc(F)cc2F)c2ccccc2c1=O)c1cnccn1 | . | 35µM | 28µM | 0.79µM | .
CCC(C)(C)n1nnnc1C(c1cc2cc(C)cc(C)c2[nH]c1=O)N1CCCC1 (stereo not given) | . | ? | . | 7.9µM | .
COc1ccccc1-n1c(C)cc(/C=C2\C(=N)N3N=C(CC(=O)N4CCOCC4)SC3=NC2=O)c1C | . | . | 50.1µM | . | .
CCCCCCCNC(=O)C1(CC2CC(c3cccc(Br)c3)=NO2)CCN(C(=O)OC(C)(C)C)CC1 (stereo not given) | . | . | . | / | .
Cc1cccc(C)c1NC(=O)C(c1ccccc1)N1CCC1=O (stereo not given) | . | 40µM | . | .[12.7 µM] | .
COc1ccc(/C=C/C(=O)Nc2nc(-c3cccs3)ns2)cc1 | . | . | . | . | .
Cc1cc(NC(=O)CS(=O)(=O)c2ccc(Cl)cc2)no1 | . | 79µM | . | . | .
COc1ccc(C(=O)C(C)OC(=O)CCN2C(=O)C3CC=CCC3C2=O)cc1 (stereo not given) | . | . | . | 7.9µM | .
CC(=O)NC(C)c1cc(Cl)c2ccccc2c1O (stereo not given) | . | . | . | .[0.501 µM] | .
SMILES | HP1b chromo inh | JMJD2A Tudor inh | BAZ2B inh | G9a inh | GLS inhibitor
S=C(NCCN1CCOCC1)Nc1ccc(Cl)cc1 | . | . | . | . | .
COc1cc(CN2CCN(S(=O)(=O)c3ccccc3)CC2)cc(OC)c1O | . | . | . | 10µM | .
CCNc1c(NS(=O)(=O)c2ccc(F)c(Cl)c2)c(=O)oc2ccccc12 | . | . | . | . | .
O=C(O)Cc1ccc(N=Nc2c(O)c(C(=O)O)cc3ccccc23)cc1 | 50µM | 56µM | 28µM | 40µM | .
CCN1CCN(C(c2cccs2)C(C)NC(=O)c2ccccc2OC)CC1 (stereo not given) | . | . | . | ? | .
Cc1nn(-c2ccccc2)c(Cl)c1/C=N/NC(N)=O | . | . | . | . | .
COC(=O)[C@@]1(Cc2ccccc2)[C@H]2C(=O)N(Cc3ccccc3)C(=O)[C@H]2[C@H]2CN=C(SCC(=O)c3ccccc3)N21 | . | ? | / | / | .
